p53 reactivation: re-activators of mutant p53; H1299 p53-A138V BP100-luciferase reporter, luminescence, 24 h; AID 504706; 0.063% of 320,000 active; Potency, µM (top dose mostly 92.2 µM), inactives show at the top dose activity change, positive = activation, actives largely listed as activators; further: potency means the concentration at half of the fitted maximal effect; % of control where 0% means no effect; nearly all actives have a fitted effect of over 45% in size
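p53-null H1299 cells stably carrying temperature-sensitive p53-A138V and a BP100-luciferase reporter were pinned with compounds (4-point, 1:5 series) and held 24 hrs at 37 deg C. Luminescence was read 10 min after detection reagent.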
PTHR1 agonist: agonists of human PTHR1 parathyroid hormone receptor; 0.075% of 410,000 active; HEK293 GP2 PTHR1 cells, GloSensor cAMP luminescence, 1 h; AID 743266; Potency, µM (series often up to 115 µM), inactives show at the highest dose activation, hits mostly activators; further: potency means the concentration at half of the fitted maximal effect; nearly all actives have a fitted effect of over 55% in size
Target sequence (Q03431 whole entry, looked up): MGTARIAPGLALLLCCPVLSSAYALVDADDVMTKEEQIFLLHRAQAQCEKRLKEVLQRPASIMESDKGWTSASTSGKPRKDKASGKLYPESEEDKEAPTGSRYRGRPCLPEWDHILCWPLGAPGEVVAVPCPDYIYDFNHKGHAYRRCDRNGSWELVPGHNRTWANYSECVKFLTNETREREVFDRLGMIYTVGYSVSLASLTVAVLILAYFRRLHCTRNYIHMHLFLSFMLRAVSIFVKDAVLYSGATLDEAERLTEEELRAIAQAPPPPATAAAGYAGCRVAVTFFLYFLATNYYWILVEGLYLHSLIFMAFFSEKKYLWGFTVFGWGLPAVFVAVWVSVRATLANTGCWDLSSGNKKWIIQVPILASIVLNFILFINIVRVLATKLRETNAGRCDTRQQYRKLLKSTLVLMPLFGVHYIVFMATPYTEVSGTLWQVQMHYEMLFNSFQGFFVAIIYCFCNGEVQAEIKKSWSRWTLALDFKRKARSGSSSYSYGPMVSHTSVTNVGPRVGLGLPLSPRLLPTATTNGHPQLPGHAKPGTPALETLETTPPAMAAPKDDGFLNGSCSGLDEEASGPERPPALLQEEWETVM
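HEK-293-derived GP2 cells expressing PTHR1 and a GloSensor cAMP reporter, 3,000/well, plated overnight, given luciferin plus IBMX (each 0.5 mM as added) for 1 h at 37 °C, then compound for 1 h at 37 °C. Luminescence was read after 15 min at room temperature.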
LDHA inh: LDHA (human) enzyme inhibition; purified LDHA, NADH/diaphorase-resazurin fluorescence; hits give low values; activity change, % (values are at about 110 or 230 µM); P00338; 0.15% of 480,000 active; in the data active means activity change below about -30%; inconclusive means mostly about -25% to -30%;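 further: plate controls were DMSO wells for no effect and wells without enzyme for full effect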
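Remaining NADH was detected by diaphorase (0.133 mg/mL) converting 37 µM resazurin to fluorescent resorufin, read at 0 and 20 minutes. The preceding 5-minute room-temperature reaction used 2 nM LDHA, 0.2 mM sodium pyruvate and 0.06 mM NADH at pH 7.4.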
RGS4 inh: blocks human RGS4-accelerated GTP hydrolysis; P49798; Transcreener GDP fluorescence polarization, RGS4-accelerated GTP hydrolysis; Potency, µM (top dose mostly 114 µM), inactives show at the highest dose activity change, negative = inhibition, most hits filed as inhibitors; 0.039% of 390,000 active; AID 504845; further: potency means the concentration at half of the fitted maximal effect; on the % scale 0 is the no-effect control and ±100 the full control effect; nearly all actives have a fitted effect of over 75% in size
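MLSMR compounds (23 nl, pin-transferred) preincubated 10 min at room temperature with a 500nM (2x) first reagent, then RGS4 at 900nM (2x) plus Transcreener GDP mix added; fluorescence polarization (620/688 nm) read before and after 90 min at 30 °C.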
BRCA1 expr up: increases BRCA1 expression. MCF7-BRCA1-FFLuc reporter, luminescence, 48 h; response scale: scaled: vehicle 0%, 10 µM genistein 100%. Potency, µM (highest dose often 46.1 µM), for the others: at the highest dose activation, usual class: activators. 1.1% of 380,000 active. AID 624202; further: potency means the concentration at half of the fitted maximal effect; nearly all actives have a fitted effect of over 80% in size
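Using MCF7 cells harboring a BRCA1 firefly luciferase reporter, plated 2 h before compound pinning, the screen measured luminescence after 48 h incubation. Responses were normalized to DMSO and 10 microM genistein, then fitted for concentration-effect.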
* marks the source's active call; other numbers are inactive results; i = inactive; ? = inconclusive; . = not tested or not shown; ! = a repeat was not active; [ ] = dose if it differs, or a comment. The list is not random: actives were taken first. Their share in the collection is about 1.1%. Unless noted, the call rests on the fitted dose curve; in most records, active means well fitted curve in the direction sought with a large enough effect; inconclusive means small, poorly fitted or top-dose-only effect, or another doubt; inactive means no such curve, though single readings can be large; an effect the other way counts as inactive or inconclusive.

SMILES	p53 reactivation	PTHR1 agonist	LDHA inh	RGS4 inh	BRCA1 expr up
Cc1cc(C)c(S(=O)(=O)N2CCN(c3ccc(N4CCCCC4)nn3)CC2)cc1C	.	.	3	.	.
O=c1cc(-c2ccccc2)oc2ccc(O)cc12	?	-8%	0	-26%	2.8µM*
COCC(C)NC(=O)c1cc(-c2cccc(OC)c2)on1 (configuration not stated)	?	-9%	-1	-22%	10µM*
O=C(/C=C/c1c(Cl)cccc1Cl)N1CCOCC1	12%	i	-11	7%	44%
CN1CCC/C1=C/C=C1\SC(=S)NC1=O	?	-47%	15	-33%	10µM*
Cc1cc(=O)oc2cc(OC(=O)CCCOc3ccccc3)ccc12	.	.	10	.	.
O=[N+]([O-])c1ccc2nc(-c3ccc(Cl)cc3)n(OCc3ccccc3)c2c1	?	-61%	9	-8%	?
COc1ccccc1NC(=O)COc1ccccc1C(=O)c1cnn(-c2ccccc2)c1	?	-32%	-2	-10%	13µM*
Cc1ccc(-c2csc(NC(=O)c3ccc(Br)cc3)c2C(=O)O)cc1	?	-28%	1	-12%	2µM*
CCCCc1ccc(-c2csc(/C(C#N)=C\c3ccco3)n2)cc1	16%	-12%	-1	6%	10µM*
O=C(NC1CCCCC1)c1ccc2ccccc2c1	.	-20%	-7	.	3.2µM*
O=C(CSc1ncnc2nc[nH]c12)Nc1cc(Cl)ccc1Cl	.	.	-38*	.	.
O=S(=O)(Nc1ccc(NS(=O)(=O)c2ccccc2)c2ccccc12)c1ccccc1	.	-12%	-1	.	10%
CCOC(=O)C1CCN(C(=O)CSc2nnc(-c3ccc(C)cc3)n2N)CC1	.	.	8	.	.
Cc1ccc(NC(=O)CCN2C(=O)c3ccccc3Sc3ncccc32)cc1	-3%	50µM*!	0	27%[11.4 µM]	0%
O=C1Cc2cc(CCN3CCN(c4nsc5ccccc45)CC3)c(Cl)cc2N1	.	.	.	17µM*	.
COc1ccc(C(=O)Cc2nnc(C)s2)cc1	?	i	-18	-22%	7.1µM*
COC(=O)N1N=C(c2ccccc2)CC1(O)C(F)(F)F (configuration not stated)	2%	-7%[57.5 µM]	-16	13%	11µM*
CC(C)(C)c1nnc(SCC(=O)Nc2ccc(N3CCCCC3)cc2)n1N	?	-10%	-1	-6%	4µM*
Cc1ccc(S(=O)(=O)Oc2ccccc2)cc1	.	i	-3	-3%	14%
NC(=O)CNS(=O)(=O)c1cccc(C(=O)O)c1	.	.	1	.	.
Cc1ccnc(N(C(=O)Nc2ccccc2)C2=NCC(C)(C)S2)c1	12%	-2%	-4	15%	3.2µM*
O=C(C1CCCN(Cc2cccnc2)C1)N1CCCCC1 (configuration not stated)	19%	i	-36*	-16%	0%
N/C(=N\OC(=O)c1ccc2ccccc2c1)c1ccccc1Cl	20µM*	-9%	-2	-5%	?
Cc1sc2nc(C(C)Sc3nnnn3C(C)(C)C)[nH]c(=O)c2c1C (configuration not stated)	.	.	0	.	.
SMILES	p53 reactivation	PTHR1 agonist	LDHA inh	RGS4 inh	BRCA1 expr up
CC1CCCCC1NC(=O)c1ccc2c(c1)OCCO2 (configuration not stated)	?	-18%	0	-34%	84%
CC(C)Oc1ccc(C(=O)Nc2nonc2-c2ccc(OC(C)C)cc2)cc1	.	i	-3	5%	.
N#C/C(=C(/O)CN1CCCCC1)c1nc(-c2ccc(Cl)cc2)cs1	11%	-7%[57.5 µM]	-1	4%	7.1µM*
CC(C)NC(=O)CSc1nc(-c2ccccc2)cs1	22%	-28%	-13	-10%	10µM*
O=[N+]([O-])c1ccc2c(c1)S(=O)(=O)C=C2	.	.	.	21µM*	.
O=C(Nc1ccn(Cc2ccccc2)n1)c1ccc2c(c1)OCO2	9%	-24%	-5	-2%	?
COc1ccc(-c2nc(Cn3c(SCc4ccccc4F)nc4cccnc43)c(C)o2)cc1	.	-38%	1	5%	.
CCN1C(=O)CC(N2CCN(c3ccc(Cl)cc3)CC2)C1=O (configuration not stated)	-2%	i	-5	-51%	3%
Nc1ccc(Oc2ccc3nc(-c4ccccc4)c(-c4ccccc4)nc3c2)cc1	14%	-20%	-5	-15%	-1%
CN1CCN(CCOc2ccc(-c3ccccc3)cc2)CC1	.	i	-1	19%	7.9µM*
O=c1[nH][nH]c(=O)c2c(NS(=O)(=O)c3ccccc3)cccc12	14%	-96%	-3	?	13µM*
CC(=O)Nc1ccc(-c2nc(N3CCCCC3)sc2C)cc1	.	.	12	.	.
COc1ccc2oc(=O)c(C(=O)Nc3cccc(C)c3)cc2c1	13%	-16%	2	-6%	3.2µM*
COc1ccc(C(=O)NNC(=O)c2cc3cccc(OC)c3oc2=O)cc1	1%	i	-11	30%	-15%
CCOc1ccc(-c2nc(C#N)c(NCc3ccc4c(c3)OCO4)o2)cc1	?	-26%	-31*!	17%	4%
O=C(NCCSCc1ccco1)Nc1ccc(Cl)cc1	.	-38%	-6	-8%	8.9µM*
CC(=O)N1N=C(c2ccc(Cl)cc2)OC1c1ccc(C(C)C)cc1 (configuration not stated)	18%	-25%	-3	-11%	90%
Cc1ccnc(Nc2nc(-c3ccc(O)cc3O)cs2)c1	.	-18%	4	0%	7.9µM*
O=C(O)c1ccccc1NS(=O)(=O)c1ccc(N/N=C/c2c(-c3ccccc3)[nH]c3ccccc23)c([N+](=O)[O-])c1	.	.	12	.	.
CC(C)Oc1ccc2c(-c3ccccc3)cc(=O)oc2c1	.	.	2	.	.
Nc1nc(SCc2ccccc2)c2ncn(C3CCCCC3)c2n1	.	-21%	-6	0%	47%
c1ccc(-c2cc3cc4c(cc3cn2)OCO4)cc1	8.9µM*	i	-12	0%	?
O=c1[nH]c(=O)n(Cc2ccccc2)c2nc(-c3ccncc3)n(CC3CCCO3)c12 (configuration not stated)	.	.	-3	.	.
Cc1ncc(-c2ccc(S(=O)(=O)Nc3ccc(C)c(F)c3)cc2)o1	.	.	-31*	.	.
N/C(=N\OC(=O)Cc1ccccc1)c1ccccc1Cl	16%	i	-10	14%	14µM*
COc1ccc(/C(C)=N/N2CCCCC2)c(O)c1	7%	-6%	-1	13%	0%
CC(OC(=O)c1ccc2ccccc2n1)C(=O)NC1(C#N)CCCCC1 (configuration not stated)	.	.	3	.	.
CCc1c(C)sc(NC(=O)C2CCCCC2)c1C#N	.	.	2	.	.
COc1ccc(NC(=O)N(C)[C@H]2C[C@H]3c4[nH]c5ccccc5c4CCN3C[C@H]2[C@H](C)O)cc1	.	0%	-25	.	4%
CC(=O)N1CCN(C(=O)Cn2ccc3c(Br)cccc32)CC1	.	.	0	.	.

Source: PubChem (National Center for Advancing Translational Sciences (NCATS))
